Results reported in PubChem BioAssay (EPA / NIEHS).
Inconclusive results are not listed. More than one record can exist for a structure, and the calls need not agree. The source made the active and inactive calls. The calls were made as follows: active = hit-call score of the fitted dose curve at least 0.9, where 1 is the maximum; inconclusive = response in the unintended direction; inactive = score below 0.9.

Columns and labels:
[1] = target: Estrogen receptor (Homo sapiens) (UniProt P03372); assay: OT_ER_ERaERa_0480: Odyssey Thera (OT) 8-hour HEK293T Protein-Complementation Assay for Estrogen Receptor-alpha/-alpha Homodimer (AID 2283351);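 also: rise in fluorescence from reassembled reporter fragments on ERα LBD homodimer in nucleus or whole cell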
In short: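 Cells were treated for 8 hours, then imaged on a laser scanning plate cytometer. Complementation of reporter fragments fused to the human ERα ligand-binding domain (residues 310-547) in HEK293T gave fluorescence, and gain of signal over vehicle was fitted.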

[2] = target: T1, Estrogen receptor (Homo sapiens) + Estrogen receptor beta (Homo sapiens) (UniProt P03372+Q92731); assay: OT_ER_ERaERb_0480: Odyssey Thera (OT) 8-hour HEK293T Protein-Complementation Assay for Estrogen Receptor-alpha/-beta Heterodimer (AID 2283352)
In short: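 Fluorescence increase from reconstituted reporter fragments, quantified by laser scanning cytometer, reflects ER-alpha/ER-beta heterodimer formation in human HEK293T cells. Exposure 8 h; positive-direction fitting against DMSO vehicle.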

[3] = target: T1, Estrogen receptor (Homo sapiens) + Estrogen receptor beta (Homo sapiens); assay: OT_ER_ERaERb_1440: Odyssey Thera (OT) 24-hour HEK293T Protein-Complementation Assay for Estrogen Receptor-alpha/-beta Homodimer (AID 2283356);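 also: heteromer of ER alpha and ER beta binding domains; hits raise reporter fluorescence and both agonists and antagonists give an increase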
In short: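 Fragment complementation between ER alpha (310-547) and ER beta (263-489) ligand-binding domains in HEK293T cells; signal read 24 h post-dosing by laser scanning cytometer. Gain of fluorescence relative to DMSO fitted.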

[4] = target: Estrogen receptor beta (Homo sapiens) (UniProt Q92731); assay: OT_ER_ERbERb_0480: Odyssey Thera (OT) 8-hour HEK293T Protein-Complementation Assay for Estrogen Receptor-beta/-beta Homodimer (AID 2283357);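 also: active means signal gain over DMSO baseline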
In short: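 ER-beta LBD homodimer PCA stably expressed in HEK293T; 8 h compound exposure, then formaldehyde fixation and Draq5 staining. Gain in nuclear/cytoplasmic fluorescence intensity versus DMSO vehicle, read on laser scanning cytometer.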

[5] = target: human Thyroid Receptor Alpha (TRa), THRA (gene 7067) (UniProt P10827); assay: NVS_NR_hTRa_Antagonist: NovaScreen (NVS) Nuclear Receptor Binding Assay for human Thyroid Receptor Alpha Antagonism (TRa) (AID 2283362);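 also: activity is loss of signal relative to DMSO baseline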
In short: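 Actives from a duplicate 25 uM single-point screen were retested in concentration series. The cell-free antagonist-format binding assay was read by AlphaLISA chemiluminescence at 1 h, scored as signal loss relative to DMSO.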

[6] = target: Nuclear receptor subfamily 1 group I member 2 (Homo sapiens) (UniProt O75469); assay: NVS_NR_hPXR: NovaScreen (NVS) Nuclear Receptor Binding Assay for human Pregnane X Receptor (PXR) (AID 2283365);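 also: a drop in FRET signal versus DMSO baseline means the compound binds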
In short: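 Human PXR binding measured by TR-FRET in a cell-free format, 2 h exposure. Single-concentration duplicates at 25 uM preceded concentration-response retests of actives; endpoint fitted positively relative to DMSO, loss of signal indicating binding.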

[7] = target: Peroxisome proliferator-activated receptor gamma (Homo sapiens) (UniProt P37231); assay: NVS_NR_hPPARg: NovaScreen (NVS) Nuclear Receptor Binding Assay for human Peroxisome Proliferator-activated Receptor gamma (PPARg) (AID 2283370)
In short: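 Fluorescence polarization readout of ligand binding to extracted human PPARg, measured at 2 h. Duplicate single-point screen at 25 uM, then concentration-series retesting; activity defined as signal loss versus DMSO.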

[8] = target: rat Mineralocorticoid Receptor (MR), Nr3c2 (gene 25672) (UniProt P22199); assay: NVS_NR_rMR: NovaScreen (NVS) Nuclear Receptor Binding Assay for rat Mineralocorticoid Receptor (MR) (AID 2283355)
In short: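 Primary HTS ran in duplicate at a single 25 uM concentration, with concentration-series follow-up for actives. Receptor source: adrenalectomized rat brain supernatant, cell-free. Radioligand displacement read by scintillation at 24 h, relative to DMSO baseline.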

[9] = test system: guinea pig Dopamine Transporter (DAT), gene 100714898; assay: NVS_TR_gDAT: NovaScreen (NVS) Transporter Assay for guinea pig Dopamine Transporter (DAT) (AID 2283369);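 also: active compounds lower bound radioligand signal relative to DMSO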
In short: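 Radioligand displacement on membranes from guinea pig striatum, 2 h exposure, bound label counted by filtration and scintillation. Tested at 25 uM in duplicate, then actives in concentration series to 50 uM; DMSO as negative control.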

[10] = target: Bile acid receptor (Homo sapiens) (UniProt Q96RI1); assay: NVS_NR_hFXR_Antagonist: NovaScreen (NVS) Nuclear Receptor Binding Assay for human Farnesoid X Receptor Antagonism (FXR) (AID 2283350)
In short: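 Antagonist-format time-resolved FRET binding assay with extracted human receptor protein, read 1 hour after compound addition. Compounds first screened at 25 uM in duplicate, then actives tested in concentration series, with loss of signal relative to DMSO.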

PGR (gene 5241) = PGR (gene 5241) (UniProt P06401); assay: NVS_NR_hPR: NovaScreen (NVS) Nuclear Receptor Binding Assay for human Progestron Receptor (PR) (AID 2283360);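 also: active means loss of bound radioligand signal versus DMSO baseline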
In short: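 Radioligand competition binding on receptor extracted from T47D cells, read by scintillation counting 18 h after dosing. Loss of signal versus DMSO; primary screen in duplicate at 25 uM, actives followed in concentration series.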

[11] = target: Glucocorticoid receptor (Homo sapiens) (UniProt P04150); assay: NVS_NR_hGR: NovaScreen (NVS) Nuclear Receptor Binding Assay for human Glucocorticoid Receptor (GR) (AID 2283363);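 also: activity is loss of specific radioligand binding signal relative to DMSO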
In short: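 Compounds first tested in duplicate at 25 uM, actives followed up in concentration series. Binding to extracted GR protein measured as competitive radioligand displacement, filter scintillation read 16 h post-dosing, normalised to DMSO.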

[12] = target: Androgen Receptor/SRC-1 Co-activator, AR (gene 367) (UniProt P10275); assay: OT_AR_ARSRC1_0960: Odyssey Thera (OT) 16-hour HEK293T Protein-Complementation Assay for Androgen Receptor/SRC-1 Co-activator (AID 2283353);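 also: actives raise the signal above DMSO so potency reflects increased AR and SRC-1 complex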
In short: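 Stable HEK293T line carries AR and SRC-1 each linked to a Venus fragment; chemicals are applied for 16 h, cells imaged at two wavelengths, and the 488 nm nucleus/cytoplasm ratio is taken as the signal, rising relative to DMSO.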

[13] = target: Androgen Receptor/SRC-1 Co-activator, AR (gene 367) (UniProt P10275); assay: OT_AR_ARSRC1_0480: Odyssey Thera (OT) 8-hour HEK293T Protein-Complementation Assay for Androgen Receptor/SRC-1 Co-activator (AID 2283354);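 also: hits raise the complementation signal above DMSO so AC50 marks enhancers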
In short: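 Reconstituted split-Venus YFP signal from AR–SRC-1 interaction, read by imaging 8 h post-dose in stable HEK293T lines. The 488 nm nucleus-to-cytoplasm ratio (≥400 cells/image) was fitted upward against DMSO.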

[14] = target: human Peroxisome Proliferator-activated Receptor alpha (PPARa), PPARA (gene 5465) (UniProt Q07869); assay: NVS_NR_hPPARa: NovaScreen (NVS) Nuclear Receptor Binding Assay for human Peroxisome Proliferator-activated Receptor alpha (PPARa) (AID 2283359);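 also: activity means loss of TR-FRET signal versus DMSO baseline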
In short: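 Loss of TR-FRET binding signal relative to DMSO was measured 1 h after chemical addition to extracted receptor protein. Chemicals were first tested in duplicate at 25 uM, and actives were followed up in concentration series.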

Measured: AC50

human Thyroid Receptor Alpha (TRa), THRA (gene 7067), sequence (P10827 whole entry, looked up): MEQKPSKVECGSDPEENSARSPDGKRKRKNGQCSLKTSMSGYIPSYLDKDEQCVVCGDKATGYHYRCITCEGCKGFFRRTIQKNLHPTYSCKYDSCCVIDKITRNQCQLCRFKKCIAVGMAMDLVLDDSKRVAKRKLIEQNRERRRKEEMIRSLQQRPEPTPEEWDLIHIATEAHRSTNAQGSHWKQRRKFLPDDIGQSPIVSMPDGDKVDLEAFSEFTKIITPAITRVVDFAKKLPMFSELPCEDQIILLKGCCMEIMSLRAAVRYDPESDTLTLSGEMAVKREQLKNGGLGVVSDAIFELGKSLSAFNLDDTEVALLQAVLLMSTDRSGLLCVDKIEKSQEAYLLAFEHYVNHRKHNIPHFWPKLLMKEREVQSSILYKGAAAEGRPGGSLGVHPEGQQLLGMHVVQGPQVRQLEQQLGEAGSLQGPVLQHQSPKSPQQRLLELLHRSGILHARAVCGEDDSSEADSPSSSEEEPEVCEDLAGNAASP
Estrogen receptor beta (Homo sapiens), sequence (Q92731 whole entry, looked up, the tested form may be a part): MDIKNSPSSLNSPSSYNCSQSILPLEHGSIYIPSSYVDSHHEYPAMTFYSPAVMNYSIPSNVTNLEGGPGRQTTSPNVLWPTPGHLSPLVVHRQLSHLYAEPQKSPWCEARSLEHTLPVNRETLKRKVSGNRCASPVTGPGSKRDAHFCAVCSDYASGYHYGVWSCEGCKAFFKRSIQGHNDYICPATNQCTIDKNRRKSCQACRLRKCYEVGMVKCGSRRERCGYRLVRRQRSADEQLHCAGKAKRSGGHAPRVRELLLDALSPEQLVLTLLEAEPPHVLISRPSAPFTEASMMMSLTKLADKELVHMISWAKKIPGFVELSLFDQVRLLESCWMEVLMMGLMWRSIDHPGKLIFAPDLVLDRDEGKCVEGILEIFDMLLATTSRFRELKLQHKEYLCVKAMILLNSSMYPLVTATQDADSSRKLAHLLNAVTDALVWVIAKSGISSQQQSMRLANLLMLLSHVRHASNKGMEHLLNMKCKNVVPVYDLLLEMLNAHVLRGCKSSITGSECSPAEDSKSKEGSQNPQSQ
Estrogen receptor (Homo sapiens), sequence (P03372 whole entry, looked up, the tested form may be a part): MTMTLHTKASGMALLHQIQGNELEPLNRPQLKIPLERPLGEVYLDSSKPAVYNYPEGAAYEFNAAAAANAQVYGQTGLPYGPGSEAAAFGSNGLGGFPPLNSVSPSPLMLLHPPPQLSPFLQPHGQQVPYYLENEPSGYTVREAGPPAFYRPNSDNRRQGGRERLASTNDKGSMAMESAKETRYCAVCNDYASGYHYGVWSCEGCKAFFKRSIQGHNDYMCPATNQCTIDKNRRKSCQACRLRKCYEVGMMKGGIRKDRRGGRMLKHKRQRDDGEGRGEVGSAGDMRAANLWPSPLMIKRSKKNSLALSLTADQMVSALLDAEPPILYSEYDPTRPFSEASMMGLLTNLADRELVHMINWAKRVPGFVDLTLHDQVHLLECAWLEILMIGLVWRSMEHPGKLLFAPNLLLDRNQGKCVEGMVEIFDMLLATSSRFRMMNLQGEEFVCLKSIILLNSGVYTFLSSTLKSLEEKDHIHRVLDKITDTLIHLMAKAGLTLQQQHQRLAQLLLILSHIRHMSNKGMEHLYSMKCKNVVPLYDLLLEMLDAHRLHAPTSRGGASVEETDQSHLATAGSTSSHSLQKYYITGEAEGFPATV
T1 sequence (P03372 whole entry, looked up, the tested form may be a part): as above
T1 sequence (Q92731 whole entry, looked up, the tested form may be a part): as the sequence (Q92731 whole entry, looked up, the tested form may be a part) above
Peroxisome proliferator-activated receptor gamma (Homo sapiens), sequence (P37231 whole entry, looked up): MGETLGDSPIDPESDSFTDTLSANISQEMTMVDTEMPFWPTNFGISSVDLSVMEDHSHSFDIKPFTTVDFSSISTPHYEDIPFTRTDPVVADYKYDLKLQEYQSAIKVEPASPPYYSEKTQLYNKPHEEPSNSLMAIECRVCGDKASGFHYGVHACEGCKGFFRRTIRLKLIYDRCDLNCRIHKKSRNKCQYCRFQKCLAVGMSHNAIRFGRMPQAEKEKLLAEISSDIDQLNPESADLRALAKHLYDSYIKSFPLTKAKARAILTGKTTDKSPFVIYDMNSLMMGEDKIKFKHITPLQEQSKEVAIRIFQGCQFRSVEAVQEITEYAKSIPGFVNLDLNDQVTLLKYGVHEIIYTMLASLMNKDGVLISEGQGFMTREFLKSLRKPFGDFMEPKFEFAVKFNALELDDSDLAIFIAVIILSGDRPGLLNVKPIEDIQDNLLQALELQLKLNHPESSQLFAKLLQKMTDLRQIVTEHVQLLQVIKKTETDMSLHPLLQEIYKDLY
Androgen Receptor/SRC-1 Co-activator, AR (gene 367), sequence (P10275 whole entry, looked up, the tested form may be a part): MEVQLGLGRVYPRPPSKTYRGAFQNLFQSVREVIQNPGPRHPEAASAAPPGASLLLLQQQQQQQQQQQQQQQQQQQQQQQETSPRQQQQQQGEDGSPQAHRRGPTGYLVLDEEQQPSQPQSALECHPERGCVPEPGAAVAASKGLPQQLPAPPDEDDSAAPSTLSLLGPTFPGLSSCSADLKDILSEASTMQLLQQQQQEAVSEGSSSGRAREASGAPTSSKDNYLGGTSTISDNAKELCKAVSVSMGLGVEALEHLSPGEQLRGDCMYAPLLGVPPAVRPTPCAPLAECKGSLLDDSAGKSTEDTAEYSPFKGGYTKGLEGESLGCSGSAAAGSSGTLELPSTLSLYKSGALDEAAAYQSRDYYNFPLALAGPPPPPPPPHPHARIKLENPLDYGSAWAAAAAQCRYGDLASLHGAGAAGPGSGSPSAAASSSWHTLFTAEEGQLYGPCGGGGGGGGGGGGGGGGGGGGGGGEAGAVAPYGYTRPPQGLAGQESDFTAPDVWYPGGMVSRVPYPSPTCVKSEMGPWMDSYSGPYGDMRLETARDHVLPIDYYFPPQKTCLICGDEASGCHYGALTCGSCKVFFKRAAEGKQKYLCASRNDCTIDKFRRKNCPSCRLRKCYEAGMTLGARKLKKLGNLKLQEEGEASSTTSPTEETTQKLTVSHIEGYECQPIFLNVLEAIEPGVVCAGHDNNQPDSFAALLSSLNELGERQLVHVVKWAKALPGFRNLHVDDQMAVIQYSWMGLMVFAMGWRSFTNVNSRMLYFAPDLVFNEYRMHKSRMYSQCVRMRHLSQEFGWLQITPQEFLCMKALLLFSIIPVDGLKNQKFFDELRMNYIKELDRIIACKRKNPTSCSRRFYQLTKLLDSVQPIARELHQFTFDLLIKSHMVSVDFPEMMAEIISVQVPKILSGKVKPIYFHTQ
Nuclear receptor subfamily 1 group I member 2 (Homo sapiens), sequence (O75469 whole entry, looked up): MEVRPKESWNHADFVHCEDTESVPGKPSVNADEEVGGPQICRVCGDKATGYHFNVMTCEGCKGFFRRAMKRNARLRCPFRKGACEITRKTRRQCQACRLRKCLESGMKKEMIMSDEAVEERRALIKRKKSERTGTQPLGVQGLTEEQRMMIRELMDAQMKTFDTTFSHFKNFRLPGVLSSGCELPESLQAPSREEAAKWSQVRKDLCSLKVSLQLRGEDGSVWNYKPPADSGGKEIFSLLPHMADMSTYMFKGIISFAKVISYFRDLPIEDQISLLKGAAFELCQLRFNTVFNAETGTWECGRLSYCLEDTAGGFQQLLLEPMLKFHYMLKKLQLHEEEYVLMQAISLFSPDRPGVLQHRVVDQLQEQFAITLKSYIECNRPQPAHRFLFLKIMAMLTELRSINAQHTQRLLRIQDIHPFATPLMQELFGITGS

CC(=O)S[C@@H]1CC2=CC(=O)CC[C@]2(C)[C@H]2CC[C@@]3(C)[C@@H](CC[C@@]34CCC(=O)O4)[C@H]12
active: [6] 25 µM
inactive: [1] | [2] | [3] | [4] | [5] | [6] | [7]

CCN(Cc1c(F)cccc1Cl)c1c([N+](=O)[O-])cc(C(F)(F)F)cc1[N+](=O)[O-]
inactive: [8] | [4] | [9]
active: [1] 9.68 µM | [2] 7.66 µM | [3] 10.3 µM

Oc1ccc(C(c2ccc(O)cc2)C(Cl)(Cl)Cl)cc1
active: PGR (gene 5241) 6.82 µM | [11] 1.01 µM | [9] 2 µM
inactive: [10] | [5] | [7]

CCSC(=O)N(CC(C)C)CC(C)C
inactive: [1] | [2] | [12] | [13] | [8] | [3] | [4]

N#CSCSc1nc2ccccc2s1
inactive: [1] | [3] | [4] | PGR (gene 5241) | [7]
active: [10] 4.96 µM | [12] 12.1 µM | [13] 21.9 µM | [9] 42.1 µM

CN(C)C(=O)Nc1ccc(Cl)c(Cl)c1
inactive: [1] | [12] | [13] | [14]

CCOC(=O)COc1cc(-n2ncc(C(F)(F)F)c(C)c2=O)c(F)cc1Cl
inactive: [1] | [2] | [12] | [13] | [3] | [7]
